Screening results deposited in PubChem BioAssay by National Center for Advancing Translational Sciences (NCATS).
Shown are actives, neighbours in structure and some others; about 7.3% of the full set was active somewhere.
Rab9 promoter act = Rab9 promoter activation | Huh7 Rab9 promoter-luciferase reporter, luminescence, 24 h | Potency, µM (titrated, usually from 9.22 µM), usual class: activators | hit rate 2.8% among 320,000; also: nearly all actives have a fitted effect of over 60% in size
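Luminescence from Amplite-detected luciferase (10 minutes, ambient) reports Rab9 promoter activation. Before that, stable Rab9-luciferase Huh7 cells (1500/well, reduced-serum OP-MEM I plus 10% FBS) were exposed to compound for 24 hours at 37C.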
uPA generation = cell surface uPA generation inhibition. cell surface uPA generation assay, qHTS. Potency, µM (titrated, usually from 38.3 µM), usual class: inhibitors. hit rate 0.31% among 330,000. AID 540303; active = well fitted inhibition curve with a large enough effect; inconclusive = small, poorly fitted or top-dose-only effect; inactive = no such curve, though single readings can be large or run the other way; tested in mouse RAW 264.7 cells; also: nearly all actives have a fitted effect of over 55% in size
NPC1 prom act = activates the NPC1 promoter; AID 485313; Huh7 NPC1 promoter luciferase reporter, 24 h; hit rate 2.4% among 320,000; Potency, µM (series often up to 9.22 µM), usual class: activators; also: nearly all actives have a fitted effect of over 60% in size
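Stably transfected Huh7 (NPC1 promoter→luciferase), 1500 cells/well in Opti-MEM + 10% FBS, 2 h settle, then compound 24 h at 37 °C. Luminescence after 10 min with Amplite reagent.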
ELG1 genotoxic = genotoxicity induction in ELG1-luciferase HEK293T cells; HEK293T ELG1-luciferase reporter, luminescence, 16 h; Potency, µM (doses to about 46 µM), hits mostly activators; hit rate 1.3% among 330,000; also: nearly all actives have a fitted effect of over 60% in size
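DMSO vehicle served as control against compound-treated ELG1-luciferase HEK293T cells; exposure lasted 16 hr at 37 °C and 5% CO2, followed by ONE-Glo luminescence detection after 30 min.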
SMN2 splice enh = increases expression of the SMN2 splice variant; HEK293 SMN2-luciferase splicing reporter, luminescence, 30-36 h; Potency, µM (top dose mostly 46.1 µM), usual class: activators; hit rate 2.8% among 210,000; also: nearly all actives have a fitted effect of over 55% in size
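HEK293 cells carry an SMN2 […]–luciferase reporter in which exon 7 inclusion puts luciferase in frame. Cells were plated 10-12 h before compound addition, then incubated 30-36 h at 37C. ONE-Glo luminescence was read; sodium butyrate at 4.5 mM final served as control.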
FLuc modulator = firefly luciferase modulation, counter-screen for miR-21 project; AID 588342; P08659; Potency, µM (doses to about 57.5 µM), usual class: inhibitors; purified FLuc, Km substrates, luminescence inhibition; hit rate 6.9% among 360,000; also: nearly all actives have a fitted effect of over 55% in size
Target sequence (P08659 whole entry, looked up): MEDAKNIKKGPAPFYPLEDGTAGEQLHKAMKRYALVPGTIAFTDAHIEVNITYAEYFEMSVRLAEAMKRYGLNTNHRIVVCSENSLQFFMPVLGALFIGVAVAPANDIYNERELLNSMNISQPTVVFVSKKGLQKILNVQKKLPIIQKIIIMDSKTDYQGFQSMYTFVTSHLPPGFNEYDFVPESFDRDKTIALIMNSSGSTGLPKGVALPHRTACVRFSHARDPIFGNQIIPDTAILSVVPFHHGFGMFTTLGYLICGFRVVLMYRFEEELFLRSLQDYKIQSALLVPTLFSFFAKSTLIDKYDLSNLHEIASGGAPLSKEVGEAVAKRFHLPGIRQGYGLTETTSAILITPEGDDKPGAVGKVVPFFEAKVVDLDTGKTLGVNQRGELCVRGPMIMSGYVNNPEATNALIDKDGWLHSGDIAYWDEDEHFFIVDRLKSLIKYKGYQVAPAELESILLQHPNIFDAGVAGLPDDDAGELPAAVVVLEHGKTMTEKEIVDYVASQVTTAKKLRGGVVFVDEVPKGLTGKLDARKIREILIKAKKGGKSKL
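Purified P. pyralis luciferase (10nM final) with 10uM D-luciferin and 10uM ATP (Km levels) in 50mM Tris acetate pH 7.5, 10mM Mg acetate, 0.01% Tween-20, 0.05% BSA; qHTS 6-point titration, ~60 µM downward; luminescence read.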
A number is an active result; [ ] = remark or other dose. Unless noted, calls follow the shape of the dose curve; as a rule, active = well fitted curve in the direction sought with a large enough effect; inconclusive = small, poorly fitted or top-dose-only effect, or another doubt; inactive = no such curve, though single readings can be large; an effect the other way counts as inactive or inconclusive.

COc1cc(/C=N/NC(N)=S)ccc1OC(=O)c1ccc(C)cc1 was read as Rab9 promoter act inactive, uPA generation inactive, NPC1 prom act inactive, ELG1 genotoxic inactive, SMN2 splice enh inactive and FLuc modulator inactive.
`C=C(C)COC(=O)c1ccccc1C(=O)OCC1(C)CO1` (configuration not stated) gave uPA generation inactive.
Cc1[nH]n(-c2ccccc2)c(=O)c1/C=N/NC(=O)c1cccc([N+](=O)[O-])c1 was read as Rab9 promoter act inactive, uPA generation inactive, NPC1 prom act inactive, ELG1 genotoxic inactive, SMN2 splice enh inactive and FLuc modulator 8.5µM.
For COc1ccc(-c2cc(-c3ccccc3)n[nH]2)c(O)c1 the results were Rab9 promoter act 2.2µM, uPA generation inactive, NPC1 prom act inconclusive, ELG1 genotoxic 8.2µM, SMN2 splice enh 13µM and FLuc modulator 6µM.
`O=C(Nc1ccc(Br)cn1)c1cccc2ccccc12` gave uPA generation inactive.
Screening COc1ccc(NC(=O)Nc2cc(C)ccc2F)cc1 returned Rab9 promoter act 2.8µM, uPA generation inactive, NPC1 prom act 3.5µM, ELG1 genotoxic 23µM, SMN2 splice enh inconclusive and FLuc modulator 12µM.
Screening Cc1nnc(SCc2ccc(F)cc2Cl)s1 returned Rab9 promoter act inconclusive, uPA generation inactive, NPC1 prom act 3.55µM, ELG1 genotoxic inconclusive, SMN2 splice enh inconclusive and FLuc modulator 23.9µM.
`N#Cc1ccc(C(=O)Nc2nc3ccccc3[nH]2)cc1` gave Rab9 promoter act 1.8µM, uPA generation inactive, NPC1 prom act 1.8µM, ELG1 genotoxic inconclusive and FLuc modulator 2.4µM.
Screening NNc1ncnc2c1cnn2-c1ccccc1 returned Rab9 promoter act inactive, uPA generation inactive, NPC1 prom act inactive, ELG1 genotoxic inactive, SMN2 splice enh inactive and FLuc modulator inconclusive.
O=C(COc1ccc(Cl)cc1Cl)N1CCCN(C(=O)COc2ccc(Cl)cc2Cl)CC1 was read as Rab9 promoter act inactive, uPA generation inactive, NPC1 prom act inactive, ELG1 genotoxic inactive, SMN2 splice enh inactive and FLuc modulator inactive.
`O=C(N/N=C/c1ccccn1)c1cccs1` gave Rab9 promoter act inactive, uPA generation inconclusive, NPC1 prom act inactive, ELG1 genotoxic inconclusive, SMN2 splice enh inactive and FLuc modulator 19µM.
Screening Cc1ccc2nc(NC(=O)CCCc3nc4ccccc4s3)sc2c1 returned Rab9 promoter act inactive, uPA generation inactive, NPC1 prom act inactive, ELG1 genotoxic inconclusive, SMN2 splice enh inactive and FLuc modulator 17µM.
Cc1nn(Cc2c(F)c(F)c(F)c(F)c2F)c(C)c1NC(=O)c1cccc(COc2ccccc2Cl)c1 was read as Rab9 promoter act 0.355µM, NPC1 prom act 0.501µM, ELG1 genotoxic inconclusive, SMN2 splice enh 10µM and FLuc modulator 6.01µM.
Screening CCCCCCCCSc1nnc(-c2ccc(OC)cc2)o1 returned Rab9 promoter act inactive, uPA generation inactive, NPC1 prom act inactive, ELG1 genotoxic inactive, SMN2 splice enh inactive and FLuc modulator inactive.
`Clc1ccc(Cn2ncc3c(NCc4ccco4)ncnc32)c(Cl)c1` gave Rab9 promoter act inactive, uPA generation inactive, NPC1 prom act inactive, ELG1 genotoxic inactive, SMN2 splice enh inconclusive and FLuc modulator inactive.
Screening Cc1cccc(/C(N)=N/OC(=O)N2CCOCC2)c1 returned Rab9 promoter act inactive, uPA generation inconclusive, NPC1 prom act inactive, ELG1 genotoxic inactive, SMN2 splice enh inactive and FLuc modulator 16.9µM.
COc1ccc(OC)c2sc(N3CCc4ccccc4C3)nc12 was read as Rab9 promoter act inactive, uPA generation inactive, NPC1 prom act inactive, ELG1 genotoxic inactive, SMN2 splice enh inactive and FLuc modulator 12µM.
For CCOc1ccc(N2C(=O)N(Cc3c(F)cccc3Cl)c3ccccc3S2(=O)=O)cc1 the results were FLuc modulator inactive.
`N#C/C(=C\c1ccco1)c1nc2ccccc2s1` gave Rab9 promoter act inconclusive, uPA generation inactive, NPC1 prom act inactive, ELG1 genotoxic 7.31µM, SMN2 splice enh 11.2µM and FLuc modulator 1.69µM.
Screening Cc1ccccc1OCCOc1ccccc1C=C(C#N)C#N returned Rab9 promoter act inactive, NPC1 prom act inactive, ELG1 genotoxic inconclusive, SMN2 splice enh inactive[1.84 µM] and FLuc modulator inconclusive.
Screening N/C(=N\OC(=O)c1ccc2ccccc2c1)c1ccccc1Cl returned Rab9 promoter act 4µM, uPA generation inconclusive, NPC1 prom act 3.2µM, ELG1 genotoxic 23µM and FLuc modulator 1.9µM.
Screening Cc1cccc(-n2nnnc2SCc2csc(-c3ccccc3)n2)c1 returned Rab9 promoter act inactive, uPA generation inactive, NPC1 prom act inactive, ELG1 genotoxic inactive, SMN2 splice enh inactive and FLuc modulator inactive.
For CCc1ccc(Nc2nnc(SCC(=O)c3c(N)n(C4CC4)c(=O)[nH]c3=O)s2)cc1 the results were Rab9 promoter act inactive, uPA generation inconclusive, NPC1 prom act inactive, ELG1 genotoxic inactive and FLuc modulator 0.6µM.
`CCOc1cc2c(C#N)c(N3CCNCC3)nc(N)c2c(N)n1` gave Rab9 promoter act inactive, uPA generation inactive, NPC1 prom act inactive, ELG1 genotoxic inactive, SMN2 splice enh inconclusive and FLuc modulator inactive.
C/C(=N\O)c1ccc2c3ccccc3n(C)c2c1 was read as Rab9 promoter act inconclusive, uPA generation inactive, NPC1 prom act inconclusive, ELG1 genotoxic inconclusive, SMN2 splice enh inactive and FLuc modulator 19µM.
Screening Cc1ccc(-c2c3c(=O)n(C)c(=O)n(C)c3c3c(C(F)(F)F)nc4ccccc4n23)cc1 returned SMN2 splice enh inactive and FLuc modulator inconclusive.
`CCNc1nc(NCC)nc(-n2nc(C)cc2C)n1` gave Rab9 promoter act inactive, uPA generation inactive, NPC1 prom act inactive, ELG1 genotoxic inconclusive, SMN2 splice enh inactive and FLuc modulator inactive.
For NNC(=O)c1ccc(OCc2nc3ccccc3[nH]2)cc1 the results were SMN2 splice enh inactive[9.22 µM].
`O=C(CNC(=O)c1cccs1)c1ccc(F)cc1` gave Rab9 promoter act 0.56µM, uPA generation inactive, NPC1 prom act 0.5µM, ELG1 genotoxic inconclusive, SMN2 splice enh 6.3µM and FLuc modulator 4.8µM.
`c1ccc(CSc2ccc(-c3cccs3)nn2)cc1` gave Rab9 promoter act 2.8µM, uPA generation inactive, NPC1 prom act 3.2µM, ELG1 genotoxic inconclusive, SMN2 splice enh 16µM and FLuc modulator 1.9µM.
Screening Nc1ccc(-c2nc3cc([N+](=O)[O-])ccc3o2)cc1 returned Rab9 promoter act 1.1µM, uPA generation inconclusive, NPC1 prom act 1.4µM, ELG1 genotoxic inactive and FLuc modulator 2.1µM.
Screening CCOC(=O)N1CCN(c2ccc(S(=O)(=O)N(Cc3ccccc3)Cc3ccccc3)cn2)CC1 returned Rab9 promoter act inactive, uPA generation inactive, NPC1 prom act inactive, ELG1 genotoxic 11.6µM, SMN2 splice enh inactive and FLuc modulator inactive.
`O=C(NCc1ccc(Cl)cc1Cl)c1cccc(N2CCCS2(=O)=O)c1` gave SMN2 splice enh inactive and FLuc modulator inactive.
